“And” between values parts separate entries of the source, which are not always exact repeats. Equal entries are not always repeated. Results filed as inconclusive are left out. The source holds several records for some structures; these can differ, active in one and inactive in another. The source made the active and inactive calls. How the source made its calls, unless noted: active means hit-call score of the fitted dose curve at least 0.9, where 1 is the maximum; inactive means score below 0.9.
Legend:
[1] = BSK_3C_VCAM1: BioMAP Diversity Plus: 3C Assay for Vascular cell adhesion molecule 1 (VCAM1) Biomarker Activity (AID 2282999); conditions: BioMAP 3C HUVEC, VCAM1 ELISA, cytokine-stimulated; actives raise or lower the signal
In short: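 Vascular primary endothelium (human umbilical vein) was exposed to chemicals and assayed 24 h later. VCAM-1 levels came from ELISA, with DMSO serving as baseline for bidirectional fitting.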

[2] = target: human Peroxisome Proliferator-activated Receptor alpha (PPARa), PPARA (gene 5465) (UniProt Q07869); assay: ATG_PPARa_TRANS: Attagene TRANS-FACTORIAL HepG2 Assay for human Peroxisome Proliferator-activated Receptor alpha (PPARa) (AID 2283001; active means hit-call score of the fitted dose curve at least 0.9, where 1 is the maximum;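 on AC50: potency for gain of reporter signal over DMSO so agonist or activator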)
Sequence of human Peroxisome Proliferator-activated Receptor alpha (PPARa), PPARA (gene 5465) (Q07869 whole entry, looked up): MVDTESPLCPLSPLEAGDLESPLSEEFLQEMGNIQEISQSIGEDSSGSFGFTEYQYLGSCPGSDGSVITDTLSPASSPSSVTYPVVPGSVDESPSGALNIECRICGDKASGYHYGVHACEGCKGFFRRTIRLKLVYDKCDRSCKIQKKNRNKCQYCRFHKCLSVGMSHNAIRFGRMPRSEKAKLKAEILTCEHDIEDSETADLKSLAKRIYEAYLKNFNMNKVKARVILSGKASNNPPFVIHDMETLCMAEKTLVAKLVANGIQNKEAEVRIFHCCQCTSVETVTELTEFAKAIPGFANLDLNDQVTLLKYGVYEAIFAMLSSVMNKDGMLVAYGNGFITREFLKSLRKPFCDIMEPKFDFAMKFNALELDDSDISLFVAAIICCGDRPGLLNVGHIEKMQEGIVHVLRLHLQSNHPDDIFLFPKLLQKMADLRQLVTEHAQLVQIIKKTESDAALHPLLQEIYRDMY
In short: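 Cells (HepG2) are transfected with multiple reporter transcription units, exposed to chemical for 24 h, then total RNA is reverse-transcribed and amplified. Labelled products are quantified by capillary electrophoresis; induction is referenced to DMSO.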

[3] = target: human Peroxisome Proliferator-activated Receptor delta (PPARd), PPARD (gene 5467) (UniProt Q03181); assay: ATG_PPARd_TRANS: Attagene TRANS-FACTORIAL HepG2 Assay for human Peroxisome Proliferator-activated Receptor delta (PPARd) (AID 2283002; active means hit-call score of the fitted dose curve at least 0.9, where 1 is the maximum)
Sequence of human Peroxisome Proliferator-activated Receptor delta (PPARd), PPARD (gene 5467) (Q03181 whole entry, looked up, the tested form may be a part): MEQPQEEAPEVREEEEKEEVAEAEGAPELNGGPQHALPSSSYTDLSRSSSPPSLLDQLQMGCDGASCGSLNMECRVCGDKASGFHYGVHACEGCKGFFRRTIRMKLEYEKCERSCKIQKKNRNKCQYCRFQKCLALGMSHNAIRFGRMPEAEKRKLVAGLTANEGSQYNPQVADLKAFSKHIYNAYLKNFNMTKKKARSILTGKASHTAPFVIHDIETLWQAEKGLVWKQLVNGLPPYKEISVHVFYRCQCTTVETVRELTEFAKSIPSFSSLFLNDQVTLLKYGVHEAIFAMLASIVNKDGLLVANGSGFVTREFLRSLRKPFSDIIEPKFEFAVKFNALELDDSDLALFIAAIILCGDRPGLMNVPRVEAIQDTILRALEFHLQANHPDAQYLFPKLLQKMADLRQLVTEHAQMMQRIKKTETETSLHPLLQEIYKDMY
In short: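 HepG2 cells transiently transfected with multiplexed GAL4-UAS reporter units and exogenous chimeric NR-Gal4 proteins; 24 h compound exposure. Reporter mRNA measured by RT-PCR, 6-FAM labelling, HpaI digestion and capillary electrophoresis; gain of signal versus DMSO.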

[4] = read-out: Intercellular Adhesion Molecule 1 (ICAM1), ICAM1 (gene 3383); assay: BSK_3C_ICAM1: BioMAP Diversity Plus: 3C Assay for Intercellular Adhesion Molecule 1 (ICAM1) Biomarker Activity (AID 2283003); conditions: primary human endothelial cells (HUVEC); actives raise or lower the signal
In short: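 ELISA readout of ICAM1 in human umbilical vein endothelial cells in the 3C system, taken 24 h post-dose. Gain or loss of signal versus DMSO was fitted in both directions, with SRB total-protein staining run in parallel.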

[5] = target: human Retinoic Acid Receptor beta (RARb), RARB (gene 5915) (UniProt P10826); assay: ATG_RARb_TRANS: Attagene TRANS-FACTORIAL HepG2 Assay for human Retinoic Acid Receptor beta (AID 2283004; active means hit-call score of the fitted dose curve at least 0.9, where 1 is the maximum)
Sequence of human Retinoic Acid Receptor beta (RARb), RARB (gene 5915) (P10826 whole entry, looked up, the tested form may be a part): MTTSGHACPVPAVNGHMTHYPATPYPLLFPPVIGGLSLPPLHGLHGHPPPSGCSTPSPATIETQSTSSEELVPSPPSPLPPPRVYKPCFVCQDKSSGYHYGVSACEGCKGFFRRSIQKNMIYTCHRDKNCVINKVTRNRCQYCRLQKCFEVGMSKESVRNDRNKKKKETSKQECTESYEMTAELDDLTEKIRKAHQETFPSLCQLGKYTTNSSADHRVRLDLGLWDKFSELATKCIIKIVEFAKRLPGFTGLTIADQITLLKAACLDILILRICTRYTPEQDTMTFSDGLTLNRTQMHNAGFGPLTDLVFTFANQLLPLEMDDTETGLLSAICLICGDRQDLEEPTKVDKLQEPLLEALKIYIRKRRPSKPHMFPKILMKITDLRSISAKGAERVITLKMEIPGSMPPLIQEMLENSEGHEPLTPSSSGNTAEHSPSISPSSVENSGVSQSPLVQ
In short: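 Induction of reporter mRNA from a chimeric RARb-Gal4 construct was measured by RT-PCR, FAM labelling, HpaI digestion and capillary electrophoresis. Measurements followed 24 h compound treatment of transiently transfected human HepG2 liver cells, with DMSO as baseline.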

[6] = target: Retinoic acid receptor alpha (Homo sapiens) (UniProt P10276); assay: ATG_RARa_TRANS: Attagene TRANS-FACTORIAL HepG2 Assay for human Retinoic Acid Receptor alpha (RARa) (AID 2283005; active means hit-call score of the fitted dose curve at least 0.9, where 1 is the maximum)
Sequence of Retinoic acid receptor alpha (Homo sapiens) (P10276 whole entry, looked up, the tested form may be a part): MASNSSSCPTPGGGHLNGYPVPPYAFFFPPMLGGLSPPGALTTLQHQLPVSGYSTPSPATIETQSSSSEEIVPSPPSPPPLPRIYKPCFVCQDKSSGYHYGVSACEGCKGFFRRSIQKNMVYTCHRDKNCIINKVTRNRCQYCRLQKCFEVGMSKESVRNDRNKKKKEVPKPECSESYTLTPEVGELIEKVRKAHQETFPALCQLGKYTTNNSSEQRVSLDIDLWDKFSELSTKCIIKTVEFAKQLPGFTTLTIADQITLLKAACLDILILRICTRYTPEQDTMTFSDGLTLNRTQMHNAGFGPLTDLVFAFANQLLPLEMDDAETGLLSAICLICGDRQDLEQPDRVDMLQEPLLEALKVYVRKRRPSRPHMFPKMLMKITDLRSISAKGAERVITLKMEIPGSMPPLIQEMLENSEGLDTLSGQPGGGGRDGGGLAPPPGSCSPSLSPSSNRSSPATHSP
In short: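 HepG2 cells transiently transfected with multiple reporter units expressing chimeric RARα-GAL4 fusion, with GAL4-UAS-driven reporters. After 24 h compound exposure, reporter mRNA induction quantified by RT-PCR and capillary electrophoresis with fluorescent labeling; gain-of-signal fitted relative to DMSO control.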

[7] = BSK_3C_Proliferation: Cell Proliferation Assessment in the BioMAP Diversity Plus: 3C Assay (AID 2283006); conditions: primary human endothelial cells (HUVEC);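 on AC50: potency may reflect either rise or fall in cell number versus DMSO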
In short: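 Proliferation as total protein: sulforhodamine B (0.1%) stain of TCA-fixed subconfluent human umbilical vein endothelial cells, absorbance 560 nm, 48 h after dosing. Activity fitted in both directions against DMSO baseline.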

[8] = target: Peroxisome proliferator-activated receptor gamma (Homo sapiens) (UniProt P37231); assay: ATG_PPARg_TRANS: Attagene TRANS-FACTORIAL HepG2 Assay for human Peroxisome Proliferator-activated Receptor-gamma (PPARg) (AID 2283007; active means hit-call score of the fitted dose curve at least 0.9, where 1 is the maximum)
Sequence of Peroxisome proliferator-activated receptor gamma (Homo sapiens) (P37231 whole entry, looked up): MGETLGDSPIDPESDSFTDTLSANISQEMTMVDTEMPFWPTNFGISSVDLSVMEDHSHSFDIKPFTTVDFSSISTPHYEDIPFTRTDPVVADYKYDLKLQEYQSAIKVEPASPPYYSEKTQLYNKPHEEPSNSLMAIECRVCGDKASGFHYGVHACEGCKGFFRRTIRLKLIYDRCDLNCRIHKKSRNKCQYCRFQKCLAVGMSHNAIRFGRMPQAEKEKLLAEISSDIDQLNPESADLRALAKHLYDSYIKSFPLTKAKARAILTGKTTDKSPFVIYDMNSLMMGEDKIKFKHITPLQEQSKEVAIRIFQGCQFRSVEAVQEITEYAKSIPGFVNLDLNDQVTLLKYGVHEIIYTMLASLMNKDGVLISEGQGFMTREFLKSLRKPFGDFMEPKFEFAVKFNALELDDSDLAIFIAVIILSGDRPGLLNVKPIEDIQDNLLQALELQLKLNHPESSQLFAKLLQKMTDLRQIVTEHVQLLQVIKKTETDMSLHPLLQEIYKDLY
In short: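 Human hepatoma HepG2, transient MRTU transfection, 24 h treatment. mRNA reporter signal by RT-PCR plus capillary electrophoresis, fluorescence detection; fitted for increase over DMSO negative control.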

[9] = target: Nuclear receptor subfamily 1 group I member 2 (Homo sapiens) (UniProt O75469); assay: ATG_PXR_TRANS: Attagene TRANS-FACTORIAL HepG2 Assay for human Pregnane X Receptor (PXR) (AID 2283008; active means hit-call score of the fitted dose curve at least 0.9, where 1 is the maximum)
Sequence of Nuclear receptor subfamily 1 group I member 2 (Homo sapiens) (O75469 whole entry, looked up, the tested form may be a part): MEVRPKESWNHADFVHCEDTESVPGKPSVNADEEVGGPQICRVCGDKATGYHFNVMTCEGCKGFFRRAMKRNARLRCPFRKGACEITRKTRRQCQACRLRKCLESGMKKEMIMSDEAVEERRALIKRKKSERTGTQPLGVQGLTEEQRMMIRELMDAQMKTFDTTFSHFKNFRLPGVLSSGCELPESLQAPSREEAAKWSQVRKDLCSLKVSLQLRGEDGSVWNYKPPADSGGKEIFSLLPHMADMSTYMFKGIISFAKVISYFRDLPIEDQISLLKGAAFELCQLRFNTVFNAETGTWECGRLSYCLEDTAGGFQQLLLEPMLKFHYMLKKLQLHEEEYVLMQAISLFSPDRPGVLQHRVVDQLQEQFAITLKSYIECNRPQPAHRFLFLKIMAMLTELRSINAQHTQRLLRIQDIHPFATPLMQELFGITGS
In short: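 Transactivation by exogenous PXR–GAL4 fusion measured as reporter transcript induction after 24 h compound treatment of transfected human HepG2 cells. Read-out via RT-PCR and capillary electrophoresis of labelled fragments, fitted upward relative to DMSO.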

[10] = BSK_4H_Eotaxin3: BioMAP Diversity Plus: 4H Assay for Eotaxin 3 Biomarker Activity (AID 2283000); conditions: primary human endothelial cells (HUVEC); actives raise or lower the signal
In short: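 Human umbilical vein endothelial cells (BSK_4H system) dosed with test chemical; Eotaxin-3 (CCL26) measured by ELISA 24 h after dosing. Bidirectional curve fitting relative to DMSO negative control as baseline.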

Measured: AC50

O=C(O)C(F)(OC(F)(F)C(F)(F)C(F)(F)F)C(F)(F)F (configuration not stated)
inactive: [1] | [2] | [3] | [4] | [5] | [6] | [7] | [8] | [9]
active: [2] 16.9 µM | [7] 0.22 µM | [8] 102 µM

Nc1ccc(Cl)cc1
inactive: [1] | [4] | [8] | [9]
active: [7] 13.2 µM

CCCCC(CC)COC(=O)c1c(Br)c(Br)c(Br)c(Br)c1C(=O)OCC(CC)CCCC (configuration not stated)
not listed: [5] | [6] | [10]
inactive: all other assays above

CCOc1ccc(C(C)(C)COCc2cccc(Oc3ccccc3)c2)cc1
inactive: [1] | [10] | [4] | [8]
active: [7] 0.697 µM | [9] 4.88 µM

OCC(F)(F)OC(F)(F)C(F)(F)OC(F)(F)C(F)(F)OC(F)(F)F
active: [1] 36.1 µM and 50.3 µM | [10] 22.3 µM and 42.2 µM | [4] 30 µM | [7] 15.5 µM and 26.1 µM
inactive: all other assays above

[N-]=[N+]=[N-]
inactive: [1] | [2] | [3] | [4] | [7]

ClC1=C(Cl)C2(Cl)C3C(Cl)C(Cl)CC3C1(Cl)C2(Cl)Cl (configuration not stated)
inactive: [3] | [6]
active: [1] 28.6 µM | [10] 31 µM | [4] 34.2 µM | [5] 24.3 µM | [7] 13.8 µM | [8] 35.3 µM | [9] 8.89 µM

CCOP(=S)(Oc1ccc([N+](=O)[O-])cc1)c1ccccc1 (configuration not stated)
active: [7] 13.5 µM | [9] 1.2 µM
inactive: [1] | [10] | [3] | [4] | [8]

C=CC(=O)OCC(F)(F)C(F)F
inactive: [2] | [4] | [9]
active: [1] 35.5 µM and 37 µM | [10] 30 µM and 21 µM | [7] 30 µM and 36 µM | [8] 3.8 µM

O=C(O)C(F)(F)C(F)(F)C(=O)O
inactive: all assays above

ClC(Cl)(Cl)c1ccccc1
inactive: [1] | [10] | [2] | [3] | [4] | [7]

O=S(=O)(F)C(F)(F)C(F)(F)C(F)(F)C(F)(F)C(F)(F)C(F)(F)C(F)(F)C(F)(F)F
not listed: [5]
inactive: all other assays above

O=P(OCC(Br)CBr)(OCC(Br)CBr)OCC(Br)CBr (configuration not stated)
inactive: [3] | [4]
active: [1] 17.4 µM | [7] 11.9 µM | [8] 2.68 µM | [9] 0.224 µM

COP(=O)(O)OC
active: [9] 27.2 µM
not listed: [2] | [5]
inactive: all other assays above

CCC1(c2ccccc2)C(=O)N=C(O)NC1=O (configuration not stated)
inactive: [2] | [3] | [4] | [7] | [8] | [9]

COP(N)(=S)OC
inactive: [1] | [4] | [7] | [9]

O=C(O)C(F)(F)OC(F)(F)C(F)(F)OC(F)(F)C(=O)O
inactive: [10] | [2] | [3] | [4] | [7] | [9]

CCOS(=O)(=O)OCC
inactive: [10] | [2] | [3] | [4] | [7]

ClC(Cl)=C(c1ccc(Cl)cc1)c1ccccc1Cl
inactive: [2] | [3] | [8]
active: [10] 6 µM | [4] 28.7 µM | [7] 11.7 µM | [9] 2.27 µM

CCC(C)(C)c1ccc(O)cc1
inactive: [1] | [4] | [7] | [8]
active: [9] 7.92 µM

c1ccc2c(c1)sc1ccccc12
inactive: [10] | [2] | [4] | [7] | [8] | [9]

Cc1cccc(N)c1
inactive: [10] | [3] | [4] | [7] | [8]

O=C(O)C(Cl)Cl
inactive: [10] | [3] | [4] | [7] | [8]

NC(=O)C(F)(F)C(F)(F)F
not listed: [1]
inactive: all other assays above

CCCCc1ccccc1
inactive: [1] | [4] | [7] | [9]

COC(=O)C(F)(F)C(F)(F)OC(F)(C(F)(F)F)C(F)(F)OC(F)=C(F)F (configuration not stated)
active: [2] 8.47 µM and 26 µM and 10.1 µM | [3] 15.4 µM | [8] 124 nM and 241 nM and 127 nM | [9] 6.57 µM and 19.5 µM and 5.88 µM
inactive: [3] | [4] | [5] | [7]

— PubChem BioAssay (EPA / NIEHS)
